# Calls of active or inactive are those of the source. Unless noted, the rule behind the calls is not given here.
# Experiments:
# [1] = test system: Wnt5a (protein binding on small-molecule microarray); test: Wnt5a binders on small-molecule microarray, primary screen, biophysical, 635/667 nm fluorescence (AID 1142); details: 635 nm fluorescence, higher = more signal;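 note: fluorescence read at 667 nm with signal to noise per printed feature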
# [2] = cell viability in Huh7 cells, primary screen, cytotoxicity control for HCV replication inhibitor project, CellTiter-Glo luminescence, basal, 48 h (AID 1143); details: Huh7 HCV replicon, higher = more signal, called active from +8 up or from −8 down;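 note: Huh7 hepatoma cells carrying a hepatitis C replication reporter with no stimulus; test concentration not given here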
# [3] = P. aeruginosa biofilm formation inhibitors, primary screen, PAO1 strain, BacTiter-Glo luminescence, LB-PBS (AID 1144); details: 12 h, higher = more signal
# [4] = CREB reporter modulators without forskolin, primary screen, cell-based, PC12, CRE-LacZ reporter, unstimulated (AID 1145); details: no forskolin, luminescence, 4.5 h, higher = more signal, called active from +8 up or from −8 down
# [5] = CREB reporter modulators under forskolin, primary screen, cell-based, PC12, CRE-LacZ reporter, forskolin-stimulated (AID 1146); details: luminescence, 4.5 h, higher = more signal, called active from +8 up or from −8 down;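 note: PC12 cells with 6xCRE LacZ reporter stimulated by forskolin 10 µM; beta-galactosidase reporter signal reflecting CREB driven transcription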
# [6] = target: Streptavidin (Streptomyces avidinii) (UniProt P22629); test: streptavidin binders on small-molecule microarray, primary screen, artefact control for SMM compound annotation, biophysical, 635/667 nm fluorescence (AID 1147); details: streptavidin binding, higher = more signal;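 note: signal reflects streptavidin binding to arrayed compounds as a control protein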
# [7] = small-molecule binders of probe aInhba, primary screen, biochemical, small-molecule microarray, 635/667 nm fluorescence (AID 1148); details: higher = more signal;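 note: score merges 667nm spot fluorescence with signal-to-noise for antibody binding to printed compounds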
# Torsin-1A (Homo sapiens) [8] = target: Torsin-1A (Homo sapiens) (UniProt O14656); test: torsin A binders from cell lysate, primary screen, small-molecule microarray, wild-type, 635/667 nm (AID 1149); details: COS7 hTOR1A-WT lysate, 635 nm fluorescence, higher = more signal
# Torsin-1A (Homo sapiens) [9] = target: Torsin-1A (Homo sapiens) (UniProt O14656); test: small-molecule binders of mutant TOR1A in lysate, primary screen, cell lysate, small-molecule microarray, COS7 lysate, 635/667 nm fluorescence (AID 1150); details: COS7 hTOR1A mutant lysate, 635 nm fluorescence, higher = more signal;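 note: score pools 667 nm emission and signal to noise measuring lysate protein binding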
# [10] = test system: Sonic hedgehog protein (Shh); test: small-molecule binders of Shh protein, primary screen, biochemical, small-molecule microarray, 635/667 nm fluorescence (AID 1151); details: small-molecule microarray binding, 635 nm fluorescence; higher = more signal;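 note: Shh protein binding to compounds spotted on small-molecule microarray slides; score combines spot fluorescence intensity with signal-to-noise across triplicate slides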
# Sequence of Torsin-1A (Homo sapiens) (O14656 whole entry, looked up): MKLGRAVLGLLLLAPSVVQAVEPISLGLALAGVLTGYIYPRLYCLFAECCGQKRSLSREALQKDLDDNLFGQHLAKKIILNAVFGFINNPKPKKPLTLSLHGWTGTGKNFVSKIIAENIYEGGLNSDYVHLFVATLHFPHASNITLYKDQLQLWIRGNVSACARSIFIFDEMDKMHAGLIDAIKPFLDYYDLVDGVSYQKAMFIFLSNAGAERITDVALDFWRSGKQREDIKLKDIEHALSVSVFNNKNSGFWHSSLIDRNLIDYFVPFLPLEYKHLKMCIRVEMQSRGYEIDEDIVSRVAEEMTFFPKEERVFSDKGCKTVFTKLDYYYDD
# Sequence of Streptavidin (Streptomyces avidinii) (P22629 whole entry, looked up): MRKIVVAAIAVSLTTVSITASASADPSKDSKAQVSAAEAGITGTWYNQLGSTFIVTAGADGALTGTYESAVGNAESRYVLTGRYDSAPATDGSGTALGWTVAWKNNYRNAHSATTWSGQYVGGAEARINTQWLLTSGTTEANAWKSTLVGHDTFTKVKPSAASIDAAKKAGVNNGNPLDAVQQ
SMILES,composite z-score [1],z-score [2],z-score [3],z-score [4],z-score [5],composite z-score [6],composite z-score [7],composite z-score (Torsin-1A (Homo sapiens) [8]),composite z-score (Torsin-1A (Homo sapiens) [9]),composite z-score [10]
COCCOC(=O)N1C(=O)[C@@]2(c3ccccc31)[C@H](c1ccc(O)cc1)N1[C@H](c3ccccc3)[C@H](c3ccccc3)OC(=O)[C@H]1[C@@H]2C(=O)N1CCN(c2ncccn2)CC1,0.019,-3.19 (inactive),0.109 (inactive),-0.598 (inactive),1.09 (inactive),-0.0184,0.361,0.432,0.997,1.4
CCOC(=O)C[C@H]1[C@H](OC(=O)c2cc3ccccc3oc2=O)[C@@H](NC(=O)c2ccccc2)c2cc(OCCCO)ccc2N1C(=O)c1ccccc1,0.315,-2.83 (inactive),0.311 (inactive),3.75 (inactive),-0.0599 (inactive),0.289,-0.113,0.575,0.347,0.696
COCC(=C=CC[C@H](O)c1ccccc1OCCO)C[C@H](O)c1ccccn1,0.0611,-0.0701 (inactive),-0.214 (inactive),1.04 (inactive),0.126 (inactive),-0.303,-0.154,-0.556,0.71,0.43
C=C(/C(=C/C[C@H](OC(C)=O)c1ccc(CO)o1)c1cnc2ccccc2c1)C(C)C,0.473,0.27 (inactive),-1.31 (inactive),-0.671 (inactive),0.647 (inactive),1.44,0.0528,1.27,0.269,1.65
C=CCNC(=O)[C@@H]1[C@H]2C(=O)O[C@H](c3ccccc3)[C@H](c3ccccc3)N2[C@H](c2ccccc2OCCO)[C@@]12C(=O)N(C(=O)OCCOC)c1ccc(C#CC3(O)CCCCCC3)cc12,0.238,-4.26 (inactive),-0.0868 (inactive),-1.02 (inactive),-0.965 (inactive),0.159,0.115,0.759,0.631,1.58
C=CC[C@H](OC(=O)Nc1ccc(SC)cc1)c1ccc(O)c2ccccc12,0.336,-6.78 (inactive),-0.921 (inactive),4.1 (inactive),3.2 (inactive),1.61,-0.101,0.557,0.465,1.76
CCOC(=O)C1=CC[C@@H](c2ccccc2F)N(S(=O)(=O)c2ccc(C)cc2)[C@H]1c1ccccc1,0.483,-3.92 (inactive),0.0947 (inactive),0.827 (inactive),0.649 (inactive),0.872,-0.045,0.263,0.388,0.649
CS(=O)(=O)CCOC(=O)C1=CC(c2ccc(CO)cc2)=CC(C2CC2)N(Cc2sc3ccccc3c2Cl)C=C1C(=O)OCCS(C)(=O)=O (stereo not given),-0.0091,-4.22 (inactive),-1.49 (inactive),1.8 (inactive),-2.66 (inactive),1.95,0.0843,1.24,1.31,1.23
Cc1ccc(S[C@]2(C(=O)NCC(F)(F)F)CC(=O)N(Cc3cc(C(F)(F)F)cc(C(F)(F)F)c3)[C@@H]2c2ccc(CO)cc2I)cc1,-0.676,-3.02 (inactive),-1.29 (inactive),-0.529 (inactive),0.423 (inactive),-0.978,-0.153,-0.877,-0.902,-0.58
COc1ccc(CCNC(=O)[C@@]2(Cc3ccccc3I)c3ccccc3C(=O)N(C3CCCCC3)[C@H]2c2ccc(CO)cc2)cc1,-0.372,-6.39 (inactive),-1.43 (inactive),-0.0243 (inactive),-1.06 (inactive),0.623,0.0198,-0.57,-0.0979,-0.193
O=C1O[C@H](c2ccccc2)[C@H](c2ccccc2)N2[C@H]1[C@@H](C(=O)O)[C@]1(C(=O)Nc3ccc(C#CCCO)cc31)[C@H]2c1ccccc1OCCO,0.248,-0.873 (inactive),-0.352 (inactive),-0.195 (inactive),1.04 (inactive),-0.18,-0.0986,-0.658,-0.199,0.824
CC1=C2[C@@H](CCc3ccccc3)OB(O)C[C@@H]2[C@@H]2C(=O)N(Cc3ccccc3)C(=O)[C@@H]2C1,0.0023,-0.23 (inactive),0.615 (inactive),0.39 (inactive),-0.138 (inactive),-0.189,-0.285,0.572,0.333,0.792
COC(=O)[C@@]1(Cc2ccc(OC)cc2)[C@H]2c3cc(C(=O)N(C)C)n(Cc4ccc(OC(F)(F)F)cc4)c3C[C@H]2CN1C(=O)c1ccccc1,-0.223,-2.6 (inactive),0.043 (inactive),4.4 (inactive),74 (active),0.539,0.185,-0.178,0.555,-0.955
CC(C)[Si](C#CCCCC#N)(O[C@H](c1ccccc1)c1cn(Cc2ccccc2)nn1)C(C)C,0.125,-0.507 (inactive),-0.319 (inactive),0.773 (inactive),-0.0473 (inactive),0.62,-0.157,0.148,0.194,0.531
C=C(C(=O)CC[C@H](OC(=O)c1ccccc1-c1ccccc1C(=O)O)c1cccc(OCCO)c1)C(C)C,-0.103,-0.208 (inactive),-0.125 (inactive),0.102 (inactive),3.19 (inactive),-0.186,-0.0719,-0.492,-0.0541,0.432
C#CCN([C@@H](Cc1ccccc1)C(=O)OC)[C@@H](/C=C/C1CC1)[C@H](O)Cc1ccccc1,-0.476,-3.22 (inactive),0.398 (inactive),1.67 (inactive),-0.0949 (inactive),-0.676,-0.157,0.239,-0.211,0.314
COc1cc(NN2C(C(O)c3ccc(N(C)C)cc3)C=CC3C(=O)N(c4ccccc4)C(=O)C32)cc(OC)c1OC (stereo not given),0.0759,-2.89 (inactive),-0.414 (inactive),-0.136 (inactive),-0.259 (inactive),0.535,0.242,-0.223,0.419,-0.254
CCCNC(=O)[C@@H]1c2ccccc2C(=O)N(Cc2ccc(OC(F)(F)F)cc2)[C@H]1c1ccc(CO)cc1,0.474,-0.88 (inactive),0.256 (inactive),-0.322 (inactive),-0.283 (inactive),-0.127,-0.0963,0.0008,-0.424,0.346
CC(c1ccccc1)C(O)C1C=CC2C(=O)N(C)C(=O)C2N1Nc1ccccc1 (stereo not given),0.462,0.481 (inactive),-0.0225 (inactive),0.0535 (inactive),-0.0744 (inactive),1.62,0.562,0.112,0.299,-0.353
COC(=O)[C@@]1(Cc2ccc(F)cc2)[C@H]2c3cc(C(=O)N4CCCC4)n(CCc4c[nH]c5ccccc45)c3C[C@H]2CN1C(=O)c1ccccc1,0.407,-3.01 (inactive),1.82 (inactive),0.587 (inactive),0.668 (inactive),1.91,0.668,-0.0812,0.321,-0.393
COCCOC(=O)N1C(=O)[C@@]2(c3cc(C#CC4(O)CCCCCC4)ccc31)[C@H](c1ccc(O)cc1)N1[C@H](c3ccccc3)[C@H](c3ccccc3)OC(=O)[C@H]1[C@@H]2C(=O)N1CCN(c2ncccn2)CC1,0.623,-1.53 (inactive),-0.127 (inactive),-0.141 (inactive),0.0053 (inactive),1.33,-0.0918,0.49,0.813,0.185
COc1cc2c(cc1O)C(c1cccs1)N(Cc1cc3c(cc1Br)OCO3)CC2 (stereo not given),0.594,-4.04 (inactive),0.582 (inactive),0.0924 (inactive),0.726 (inactive),2.07,0.0268,0.835,1.16,0.305
COCCCNC(=O)[C@@]1(CCC(=O)OC(C)(C)C)N=C(c2ccc(OCCCO)cc2)O[C@H]1c1ccccc1N=[N+]=[N-],0.573,-0.61 (inactive),0.199 (inactive),0.456 (inactive),-1.71 (inactive),2.07,0.545,0.786,1.04,-0.341
[N-]=[N+]=Nc1ccccc1C[C@@]1(C(N)=O)N=C(c2ccc(OCCCO)cc2)O[C@@H]1c1ccccc1N=[N+]=[N-],0.351,-5.17 (inactive),-0.0225 (inactive),-0.207 (inactive),-1.89 (inactive),0.823,0.258,0.252,0.789,-0.535
Cc1ccc(S[C@]2(C(=O)NCCN3CCOCC3)CC(=O)N(Cc3ccccc3Cl)[C@@H]2c2ccc(CO)cc2I)cc1,0.0976,-2.1 (inactive),-0.0266 (inactive),-0.581 (inactive),0.631 (inactive),-0.343,0.658,-1.69,0.75,-0.316
O=C(O)[C@@H]1[C@@H]2C(=O)N(c3ccccc3)C(=O)[C@@H]2C[C@@H]1Sc1ccccc1,-0.129,0.739 (inactive),0.956 (inactive),0.379 (inactive),0.774 (inactive),-0.237,-0.389,-0.402,-1.03,-1.45
CCCNC(=O)[C@@]1(C)c2ccccc2C(=O)N(c2ccc(C)cn2)[C@H]1c1ccc(CO)cc1,-0.297,0.242 (inactive),-0.31 (inactive),1.29 (inactive),-0.0049 (inactive),-0.516,0.0398,0.399,0.266,0.224
CCOC(=O)C[C@H]1[C@H](OC(=O)c2ccc(C(=O)c3ccccc3)cc2)[C@@H](NC(=O)CC(C)C)c2cc(OCCCO)ccc2N1C(=O)c1ccccc1,0.154,-0.133 (inactive),-0.367 (inactive),3.01 (inactive),-0.443 (inactive),1.17,-0.0131,0.125,0.442,1.32
CCOC(=O)C[C@H]1[C@H](OC(=O)c2ccc(C(=O)c3ccccc3)cc2)[C@@H](NC(=O)C2CCCCC2)c2cc(OCCCO)ccc2N1C(=O)c1ccc2ccccc2n1,0.233,0.233 (inactive),-1.09 (inactive),-0.215 (inactive),-0.825 (inactive),0.731,-0.0933,0.772,0.298,0.93
